Shown are actives, neighbours in structure and some others; about 1.6% of the full set was active somewhere.
KCNQ2 enhance – KCNQ2 (rat) channel potentiation; O88943; B-score at 10 µM; 310,000 tested, 0.54% active; AID 2239; CHO-K1 KCNQ2, FluxOR thallium flux fluorescence; stronger effect = higher value;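 active means fluorescence ratio B-score at least 3 SD of library B-scores, with initial fluorescence B-score within 3 of them, cut at about 5.3 in these data; same plate scores as AID 2156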;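 further: B-score of peak minus minimum over baseline fluorescence ratio after K+ and Tl+ stimulus; positive B-score means potentiation of KCNQ2 with more thallium influx and brighter signal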
Target sequence (O88943 whole entry, looked up): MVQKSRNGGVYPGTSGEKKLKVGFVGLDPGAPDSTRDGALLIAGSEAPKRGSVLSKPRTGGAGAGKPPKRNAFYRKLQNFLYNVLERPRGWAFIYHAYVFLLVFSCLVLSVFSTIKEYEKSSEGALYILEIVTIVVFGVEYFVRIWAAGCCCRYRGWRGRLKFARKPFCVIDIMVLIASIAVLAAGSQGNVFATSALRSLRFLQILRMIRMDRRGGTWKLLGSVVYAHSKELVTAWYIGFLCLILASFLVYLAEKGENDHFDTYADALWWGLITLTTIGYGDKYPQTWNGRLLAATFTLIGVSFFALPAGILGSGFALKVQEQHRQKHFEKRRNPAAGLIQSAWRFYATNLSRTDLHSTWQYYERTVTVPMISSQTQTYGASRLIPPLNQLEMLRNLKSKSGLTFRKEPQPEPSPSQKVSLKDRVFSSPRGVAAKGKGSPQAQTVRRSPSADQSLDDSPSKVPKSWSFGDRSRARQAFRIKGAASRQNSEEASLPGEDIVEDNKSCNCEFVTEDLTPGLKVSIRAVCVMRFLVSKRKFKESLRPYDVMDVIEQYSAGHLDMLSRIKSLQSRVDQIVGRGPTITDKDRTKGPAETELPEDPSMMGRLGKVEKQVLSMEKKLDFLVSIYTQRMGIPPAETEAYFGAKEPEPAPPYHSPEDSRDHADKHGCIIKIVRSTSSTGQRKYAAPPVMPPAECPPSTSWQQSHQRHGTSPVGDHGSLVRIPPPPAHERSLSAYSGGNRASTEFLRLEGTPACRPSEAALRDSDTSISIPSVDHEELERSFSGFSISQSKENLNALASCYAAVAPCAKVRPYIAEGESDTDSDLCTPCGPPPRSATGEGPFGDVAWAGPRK
KCNQ2 inh – inhibitors of rat KCNQ2 potassium channel | O88943 | CHO-K1 KCNQ2, FluxOR thallium flux, 20 min; stronger effect = lower value | B-score at 10 µM | 310,000 tested, 1.1% active | AID 2156;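 active means fluorescence ratio B-score at most minus 3 library SDs, with starting brightness B-score within 2 library SDs, cut at about -5.5 in these data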
* = called active by the depositor; i = inactive; / = no result given.

SMILES	KCNQ2 enhance	KCNQ2 inh
CSc1ccc(/C=C/C(=O)c2c(O)cc(C)oc2=O)cc1	/	i
Cc1cccc(N2C(=O)CN(Cc3ccccc3)C2=S)c1	/	i
O=C(C1CCOCC1)N1CCCC(N2CCN(c3ccc(F)cc3)CC2)C1 (stereo unspecified)	/	i
CCOC(=O)c1cnc2ccc(C(=O)OC)cc2c1NCCc1ccc(OC)c(OC)c1	/	i
CCC(=O)N(CCC(Cc1ccccc1)c1ccc2c(c1)OCO2)Cc1ccccc1F (stereo unspecified)	/	i
Cc1noc(C)c1COc1cccc(C(=O)OCC(=O)NCCN2C(=O)CSC2=O)c1	8.3*	i
OCC1(CCc2ccccc2)CCN(Cc2cccn2-c2cccnc2)CC1	/	i
Fc1ccc(-c2csc(=S)[nH]2)cc1	11*	i
CC(=O)Nc1ccc(S(=O)(=O)N2CCN=C2SCc2ccc([N+](=O)[O-])cc2)cc1	/	i
O=C(NCCN1CCOCC1)/C(=C/c1ccco1)NC(=O)c1ccccc1	0.11	i
CCCCCNC(=O)c1cccc(S(=O)(=O)N2CC3(C)CC2CC(C)(C)C3)c1 (stereo unspecified)	2.2	i
O=c1c2ccccc2nc(SCc2nnc(-c3ccccc3)o2)n1-c1ccc(F)cc1F	-6.4	-6.4*
CC[C@H](C)[C@@H](CNC)NC[C@@H](Cc1ccc(O)cc1)NCC(C)(C)C	0.03	i
CCCOc1ccc(-c2nc(N3CCN(CC)CC3)c3ccccc3n2)cc1	/	i
CCC1=NN(C(=O)COc2ccccc2C)C(O)(c2ccncc2)C1 (stereo unspecified)	/	i
COc1ccc(-c2cnc(SCC(=O)Nc3cc(C)on3)n2Cc2ccco2)cc1	/	i
O=C(C1=C[C@@H](c2csc3ccccc23)C[C@@H](OCc2ccc(CO)cc2)O1)N1CCOCC1	/	i
C[C@H]1COC2=C1C(=O)C(=O)c1c2ccc2c1CCCC2(C)C	-6.2	-6.2*
CCc1nc2ccccc2c(C(=O)OCC(=O)C(C)(C)C)c1C	0.32	i
CCOC(=O)c1c(N2C(=O)Nc3ccccc3N2O)n[nH]c1-c1cccc(Cl)c1	10*	i
CC(=O)c1ccc(N(C(=O)CNC(=O)c2cccs2)C(C(=O)NCC2CCCO2)c2ccccc2)cc1 (stereo unspecified)	0.47	i
O=C(NNC(=S)Nc1ccc(Cl)cc1Cl)c1ccc(N2CCOCC2)c([N+](=O)[O-])c1	4.3	i
Cc1cc(C)n(C(C[N+](=O)[O-])c2ccc(Cl)cc2)n1 (stereo unspecified)	-10	-10*
Cc1ccc(NC(=O)CN(Cc2ccco2)Cc2ccccc2O)cc1C	-5.8	-5.8*
O=C(NCCCOc1cccc(CN2CCCCC2)c1)c1ccc(Cl)c(Cl)c1	/	i
SMILES	KCNQ2 enhance	KCNQ2 inh
C=C1CCN([C@@H](Cc2ccccc2)C(=O)NCc2ccc(Cl)c(Cl)c2)S(=O)(=O)c2ccccc21	-6.2	-6.2*
Cc1cc(C)n(CCCN2C(=O)c3cccc4cccc(c34)C2=O)n1	/	i
N#C[C@H]1[C@H](c2ccccc2)[C@](C#N)(C(=O)c2ccccc2)[C@@H]2C=Cc3ccccc3N21	-8.6	-8.6*
Nc1nc(Nc2ccccc2)nc(NC2CCCCC2)c1[N+](=O)[O-]	2.4	i
COc1ccc(Cn2ccnc2SCC(=O)Nc2ccccc2OC)cc1	-6.1	-6.1*
Cc1cc(CN2CCCC(C(=O)Nc3cccc(-n4cccn4)c3)C2)cc(C)c1O (stereo unspecified)	/	i
Cc1ccc2c(c1)N(C(=O)CCC(=O)NCc1cccc(Cl)c1)CC(C)O2 (stereo unspecified)	-5.7	-5.7*
COc1cc(C(=O)OC2CC3CCC2(C)C3(C)C)ccc1OC(C)=O (stereo unspecified)	-5.7	-5.7*
O=C(CSc1nnc(-c2ccccn2)n1Cc1ccco1)c1ccc(Cl)cc1	/	i
CCC(=Nc1ccccc1OC)C1=C(O)CC(c2ccccc2)CC1=O (stereo unspecified)	-5.8	-5.8*
CC(C)[C@H](NC(=O)c1cc2cc(Cl)ccc2n1C)C(=O)N[C@@H](C(=O)O)c1ccccc1	/	i
Cc1ccc(C)c(Nc2nn3c(=O)c4ccc(C(=O)NCc5cccnc5)cc4nc3s2)c1	0.89	i
COc1ccccc1N1CCN(C(=O)COc2ccc(S(=O)(=O)NC(C)(C)C)cc2)CC1	0.61	i
O=C(NCC(c1ccco1)N1CCc2ccccc2C1)c1ccc(Cl)c([N+](=O)[O-])c1 (stereo unspecified)	-5.8	-5.8*
COc1ccc(C2NC3=C(CCC3)C3(C#N)C4(N=C(N)C23C#N)OCCO4)cc1 (stereo unspecified)	/	i
Cc1cc(NC(=O)c2ccc(Cl)cc2)cc(C)c1OCC(=O)N1CCOCC1	/	i
Cc1onc(-c2c(F)cccc2Cl)c1C(=O)OCC(=O)NC(N)=O	0.29	i
COc1ccc(NC(=O)c2c3c(nc4ccccc24)CCC3)cc1	/	i
CCC1(C)Cc2ccccc2-c2c1c(=O)n(Cc1ccccc1)c1nnnn21 (stereo unspecified)	-6.2	-6.2*
c1ccc(CSc2nnc(-c3ccco3)n2Cc2ccco2)cc1	/	i
Cc1cc(C)nc(/N=C(\NC(=O)C(C)(C)C)Nc2ccc(F)cc2)n1	/	i
Cc1ccc(S(=O)(=O)NCc2cn3c(C)csc3n2)cc1	0.73	i
Cc1ccccc1Cn1c(CN2CCc3ccccc3C2)nc2c1c(=O)n(C)c(=O)n2C	-6.1	-6.1*
COC(=O)c1ccc(COc2c(F)c(F)cc(F)c2F)o1	/	i
O=C(C1=C[C@@H](C2CC2)C[C@@H](OCCCCO)O1)N1CCN(Cc2ccccc2)CC1	/	i

Screens deposited in PubChem by Johns Hopkins Ion Channel Center.
